Laboratory results reported in PubChem BioAssay AID504700 (The Scripps Research Institute Molecular Screening Center, 2011).
Screen size: about 340,000 compounds; about 270 (0.079%) were called active. The sample as a whole holds a higher share of actives than the screen did. A number with no mark means an inactive call.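 How the source made its calls: active means activation above a cutoff set at the mean over all compounds plus 3 SD (cut at about 18% in these data); inactive means the rest.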

What follows are compounds tested against cAMP-dependent protein kinase catalytic subunit beta (Homo sapiens) + cAMP-dependent protein kinase type II-beta regulatory subunit (Homo sapiens) (UniProt P22694+P31323) (assay: compounds dissociating PKAc from R2B subunit – biochemical, fluorescence polarization, Cy5-IP20, human, primary screen (AID 504700;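 further: higher means more holoenzyme dissociation and a rise in polarization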)). Details: PKA-R2B holoenzyme dissociation, at 11.4 µM, active compounds read high, 0% DMSO only, 100% 113 µM cGMP, R2B truncated from residue 108, S112A mutant.
Sequence of cAMP-dependent protein kinase catalytic subunit beta (Homo sapiens) + cAMP-dependent protein kinase type II-beta regulatory subunit (Homo sapiens) (P31323 whole entry, looked up, other chains not shown, the tested form may be a part): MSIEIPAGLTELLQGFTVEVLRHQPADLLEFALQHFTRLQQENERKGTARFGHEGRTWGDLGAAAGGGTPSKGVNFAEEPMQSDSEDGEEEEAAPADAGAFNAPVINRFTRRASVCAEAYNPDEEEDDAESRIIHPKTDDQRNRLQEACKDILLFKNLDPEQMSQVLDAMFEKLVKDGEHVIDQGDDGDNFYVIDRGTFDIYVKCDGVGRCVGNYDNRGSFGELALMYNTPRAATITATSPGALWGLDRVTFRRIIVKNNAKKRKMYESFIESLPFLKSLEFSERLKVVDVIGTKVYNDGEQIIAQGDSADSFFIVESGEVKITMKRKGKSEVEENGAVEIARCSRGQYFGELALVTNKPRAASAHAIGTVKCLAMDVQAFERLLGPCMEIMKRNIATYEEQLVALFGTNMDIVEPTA
Work on `C=CCn1nc(C(=O)OCC)cc1-c1sc(NC(=O)c2ccccc2)nc1C` yielded an activation of 4.98%.
`O=C(CCN1CCCCC1)Nc1ccc(F)c(F)c1` was tested, and the activation was -4%.
For `C[C@H]1Cn2cnc(C(=O)N[C@H](C)c3ccccc3)c2C(=O)N1`, the activation was 1.6%.
Work on `Cc1ccc([C@H]2C[C@H](O)[C@@H](n3cc(COC(=O)c4ccccc4)nn3)CN2C(=O)C2CCCCC2)cc1` yielded an activation of -12.7%.
`N#CCCN(C(=O)Nc1ccc(Cl)c(Cl)c1)C1CCCCC1` gave an activation of 1.61%.
Work on `Cc1cc2c3ccccc3[nH]c(=O)n2n1` yielded an activation of -8.33%.
In the case of `O=C(OCC(=O)N1CCCCCC1)c1cccc(Cl)c1Cl`, the activation is reported as -0.23%.
`COc1cccc(C(=O)Nc2ccc3nc4n(c(=O)c3c2)CCCCC4)c1` showed an activation of -0.66%.
In the case of `O=C(NCc1nnnn1-c1ccc(Cl)cc1)c1ccc([N+](=O)[O-])o1`, the activation is reported as -12%.
With `O=C(c1ccc(F)cc1)N1CCCC(C(=O)N2CCCCC2)C1` (configuration not stated) the activation was -0.42%.
For `O=C(CN(C(=O)CCC(=O)Nc1nccs1)c1ccc(F)cc1)NCc1ccc2c(c1)OCO2`, the activation was 18.4% (active).
Work on `CCN(CC)CCN(C(=O)c1ccc2c(c1)CCCC2)c1nc2c(OC)cccc2s1` yielded an activation of -1.68%.
Work on `COc1ccc(C(=O)N/N=C(\C)CC(=O)Nc2ccc(Cl)cn2)cc1` yielded an activation of -4.03%.
`CC(=O)Nc1c(-c2ccc(C)cc2)nc2ccc(Cl)cn12` was tested, and the activation was -8.99%.
`CCCCN1C(=O)C(CC(=O)NC(c2ccccc2)c2ccccc2)CC(C(=O)N2CCOCC2)=C1C` (configuration not stated) showed an activation of -5.21%.
`COc1ccc([N+](=O)[O-])cc1NC(=O)C(C)OC(=O)C1c2ccccc2Oc2ccccc21` (configuration not stated) was tested, and the activation was -4.93%.
`CCc1cc(-c2nnn(CCC3COCCO3)c2CC)ccc1-c1cn(Cc2ccc3ccccc3c2)nn1` (configuration not stated) was tested, and the activation was 2.92%.
`COc1cccc(OCC(=O)NCCS(=O)(=O)N2CCN(c3ccccc3)CC2)c1` gave an activation of 0.99%.
`CC1(C2CC2)NC(=O)N(CC(=O)N2CCN(c3ccccc3F)CC2)C1=O` (configuration not stated) gave an activation of 1.69%.
`CC(OC(=O)c1cccc(S(=O)(=O)N2CCOCC2)c1)C(=O)NCC1CCCCC1` (configuration not stated) showed an activation of 12.7%.
`Cc1csc(=O)n1CCC(=O)OCC(=O)Nc1ccc(N2CCOCC2)cc1` showed an activation of -13.7%.
For `CC1=C(C(=O)N2CCOCC2)CC(CC(=O)NCC2CCCCC2)C(=O)N1Cc1ccc(F)cc1` (configuration not stated), the activation was -0.55%.
